Publication PMC4552634, “A New Set of Chemical Starting Points with Plasmodium falciparum Transmission-Blocking Potential for Antimalarial Drug Discovery” (PLoS ONE, 2015)
Screen size: about 13,000 compounds; about 3,200 (25%) showed an effect of 50% or more. Some of the results follow.

These molecules were tested on P. falciparum stage V gametocytes. Settings: 48 h, 5 µM; inhibitor.
Design: BacTiter-Glo ATP luminescence viability of purified stage V gametocytes in 384-well plates, per cent inhibition versus DMSO

Structure (SMILES)	% Inhibition [%]
c1cncc(CN2CCN(Cc3ccc(-c4ccc(-c5nc6ccccc6[nH]5)s4)cc3)CC2)c1 [TCMDC-136765]	62.12
CC(C)CNCc1ccc(-c2ccc(CN(CCCN3CCN(C)CC3)C(=O)/C=C/c3ccccc3)cc2)cc1 [TCMDC-140546]	104.5
CC[C@H](C)CNC(=O)c1cncc(-c2cccc(CNCCCc3ccccc3)c2)c1 [TCMDC-134221]	19.08
Cc1cc(=O)c(-c2ccc(S(=O)(=O)c3ccc(Cl)cc3)cc2)c(C)[nH]1 [TCMDC-137417]	53.38
COc1ccc(-c2nonc2NC(=O)c2cccc(C)c2)cc1OC [TCMDC-125399]	77.34
OCCC1CCN(Cc2ccc(-c3ccc(-c4nc5ccccc5[nH]4)cc3)cc2)CC1 [TCMDC-133905]	-1.76
O=C(NCC1CCN(Cc2ccc3c(c2)OCCO3)C1)c1cc(-c2cccc(C(F)(F)F)c2)cs1.O=C(O)C(F)(F)F (stereo not drawn) [TCMDC-134458]	1.256
Cc1cc(OCC2CCCN(c3ncc(C(=O)NC4CC4)cc3Cl)C2)ccc1F (centres unmarked) [TCMDC-134314]	18.53
CCNc1cc(C(=O)N[C@@H](Cc2ccccc2)[C@H](O)CNC2(CC)CC2)cc(N2CCCCS2(=O)=O)c1 [TCMDC-135176]	3.927
CN(C)CCOc1cc(O)c2c(c1)OC(C)(C)C=C2c1cccs1 [TCMDC-131331]	-14.82
CCN(CC)CCN(Cc1ccc(-c2ccc(C(F)(F)F)cc2)cc1)C(=O)Cn1c(CCc2ccc(F)c(F)c2)nc(=O)c2ccccc21 [TCMDC-140948]	78.31
C[C@H](Cc1ccc(OCCCCCCOc2ccc(C[C@@H](C)NC(=O)[C@H](O)c3cccc(Cl)c3)cc2)cc1)NC[C@H](O)c1cccc(Cl)c1 [TCMDC-131571]	-3.505
COc1cccc(C(=O)C2CC2CN2CC=C(c3c(C)[nH]c4ccccc34)CC2)c1 (stereo not drawn) [TCMDC-136874]	78.13
O=C(Cc1ccccc1)NC(c1ccc(Cl)cc1)c1ccc2cccnc2c1O (centres unmarked) [TCMDC-124427]	70.3
Cc1ccc(NC(=O)N2CCCN(CCCCCNC(=O)/C=C/c3ccc(Cl)c(Cl)c3)CC2)cc1C [TCMDC-135747]	-47.01
CN1CCC(OC(=O)c2cc3cc(-c4ccccc4)ccc3n2S(=O)(=O)c2ccccc2)CC1 [TCMDC-139104]	88.58
O=C(Nc1cc(Cl)cc(Cl)c1)N[C@H]1CCN(CCCCCNC(=O)C2CC2c2ccc(Cl)c(Cl)c2)C1 (stereo partly drawn) [TCMDC-136273]	86.02
CN1CCN(CCCN(Cc2ccc(-c3cccc(CNCc4ccc5c(c4)OCO5)c3)cc2)C(=O)CCC2CCCC2)CC1 [TCMDC-140751]	61.11
O=C(/C=C/c1ccc(Cl)c(Cl)c1)NCCCCCN1CCCC(CCCNC(=O)Nc2ccc(C(F)(F)F)cc2)C1 (centres unmarked) [TCMDC-139517]	56.6
CCCCCc1cnc2nc(N)nc(N)c2c1C [TCMDC-137717]	7.113
COc1ccc2nccc(NC(=O)N3CCC(NCc4cc5c(F)ccc(F)c5[nH]4)CC3)c2n1 [TCMDC-140784]	-20.31
Cc1nc(C)c(CC(=O)Nc2cccc(-c3cccc(-c4nc5ccc(C(F)(F)F)cc5[nH]4)c3)c2)s1 [TCMDC-136995]	4.513
Cc1cc(=O)c(C2CCC(c3ccc(Cl)cc3)CC2)c(C)[nH]1 (centres unmarked) [TCMDC-138154]	9.202

Structure (SMILES)	% Inhibition [%]
Cc1c(NC(=O)COc2ccc(Cl)cc2C(=O)c2cc(F)cc(C(F)(F)F)c2)ccc2ncsc12 [TCMDC-138907]	4.382
O=C(NCc1ccccn1)C(c1cc2ccccc2o1)N1CCN(C(c2ccccc2)c2ccccc2)CC1 (centres unmarked) [TCMDC-141024]	9.637
CS(=O)(=O)NCCCNCc1ccc(-c2ccc(-c3nc4cc(F)ccc4[nH]3)cc2)cc1.O=C(O)C(F)(F)F [TCMDC-133081]	-74.36
Cc1nn(-c2cccc(C(F)(F)F)c2)c2sc(C(=O)NC3CCN(C(C)C)CC3)cc12 [TCMDC-125005]	65.55
CN(C)CCNCc1nc(-c2ccc3c(Nc4ccc(Cl)cc4F)ccnc3c2)cs1 [TCMDC-138455]	16.78
Cc1ccc(-n2c(C)cc(C(=O)CN3C(=O)NC(Cc4ccccc4)C3=O)c2C)cc1 (centres unmarked) [TCMDC-123563]	-21.41
O=C1Nc2cccc3c2C1(CCCCN1CCC(c2c(-c4ccc(F)cc4)[nH]c4ccccc24)CC1)CCC3 (centres unmarked) [TCMDC-140656]	74.07
COc1ccc2ncc(F)c([C@H](O)CN3CCC(NCc4cc5c(cn4)OCCO5)CC3)c2c1 [TCMDC-135296]	-10.65
COc1ccc2nccc([C@@H](O)CN3CCC(NCc4ccc5c(c4)nnn5C(C)C)CC3)c2c1 [TCMDC-141011]	-16.76
COc1ccc2nccc([C@@H](O)CN3CCC(NCCOc4ccccc4[N+](=O)[O-])CC3)c2c1 [TCMDC-140711]	39.45
COc1ccc(CN2CCCC(N3CC4(OC3=O)c3ccccc3-c3ccccc34)C2)c(O)c1 (centres unmarked) [TCMDC-136068]	22.8
COc1cc2nc(C)nc(Nc3ccc(Cc4ccccc4)cc3)c2cc1OC [TCMDC-131941]	1.462
C=CCOC(=O)N1CCC(CNCc2ccc(-c3ccc(-c4nc5cc(C(F)(F)F)ccc5[nH]4)cc3)cc2)C1.O=C(O)C(F)(F)F (stereo not drawn) [TCMDC-133041]	-74.05
CN1CCC(COc2ccc(CN3CCC(NC(=O)c4cccc(Cl)c4)CC3)cc2)CC1 [TCMDC-132796]	95.19
CCOc1ccc(OCC(=O)Nc2nc(-c3ccc(OC)cc3)c(C)s2)cc1 [TCMDC-124322]	37.56
COc1ccc(CNC(=O)Nc2cccc(-c3csc(N=C(N)N)n3)c2)cc1 [TCMDC-139554]	8.01
O=C(c1ccc([N+](=O)[O-])o1)N1CCN(c2ccccc2)CC1 [TCMDC-125833]	2.332
COc1ccc(CCN(C)CCOc2ccc(NC(=O)c3cc(SC)cc4c(=O)c5ccccc5[nH]c34)cc2)cc1OC [TCMDC-131957]	24.55
CCOc1ccc(Br)cc1/C=C/C(=O)Nc1ccc2c(c1)C1CCC2N1C (centres unmarked) [TCMDC-134191]	-33.77
O=C(NCCc1ccccc1)N(Cc1ccccc1-c1cccc(CNCCc2ccccc2)c1)C1CCN(Cc2ccccc2)CC1 [TCMDC-140610]	46.01
COc1ccc(CN(C)CC(O)COc2ccc(NC(=O)c3cccc4c(=O)c5cccc(OC)c5[nH]c34)cc2)cc1OC (centres unmarked) [TCMDC-131851]	12.51
Cc1cccc(C)c1CNc1cccc(-c2nc(C)c(C)[nH]2)c1 [TCMDC-133434]	-88.3
COc1cccc(-c2nn(C)c3sc(C(=O)NCCN(C)Cc4ccccc4)cc23)c1 [TCMDC-123583]	-8.796

Structure (SMILES)	% Inhibition [%]
NC(=O)c1ccsc1NC(=O)CNC(c1ccccc1)c1ccc(Cl)cc1 (centres unmarked) [TCMDC-125330]	14.63
c1cc(CNC2Cc3ccccc3C2)cc(-c2cnc(N3CCNCC3)nc2)c1 [TCMDC-133140]	110.7
Cc1cc(C(=O)CN2C(=O)NC3(CCCc4ccccc43)C2=O)c(C)n1Cc1ccc(F)cc1 (centres unmarked) [TCMDC-125057]	-27.15
Cc1ccc(NC(=O)c2ccnc(N3CCN(c4ccncc4)CC3)c2)cc1F [TCMDC-135102]	18.96
COc1ccc(O)cc1Cc1cnc2nc(N)nc(N)c2c1C [TCMDC-137498]	-65.52
Cc1cccc2[nH]c(-c3ccc(-c4ccc(CNCc5ccccc5)cc4)s3)nc12 [TCMDC-132709]	-2.299
CC(C)c1ccc2[nH]c(C(=O)NC3CCC(N4CCCc5ccc(C#N)cc5C4)CC3)cc2c1 (centres unmarked) [TCMDC-133503]	-23.75
NC1CCN(Cc2cccc(-c3cccc(-c4nc5ccccc5[nH]4)c3)c2)C1 (centres unmarked) [TCMDC-133875]	72.93
CCCN(CCC)C(=O)c1cc(C(=O)N[C@@H](Cc2ccccc2)[C@H](O)CNC(C)(C)c2cccc(OC)c2)cc(N2CCCCS2(=O)=O)c1 [TCMDC-134674]	75.74
CC1CCCN(C(=O)C(C)Nc2cc(Cl)ccc2N2CCOCC2)C1 (centres unmarked) [TCMDC-125110]	85
O=C(/C=C/c1cc(C(F)(F)F)ccc1F)NC1CCC(CN2CCC(c3c[nH]c4ccccc34)CC2)CC1 (stereo not drawn) [TCMDC-139855]	-4.527
COc1ccc(-c2ccc(NC(=O)c3cccc(Cl)c3)c(F)c2)cc1CNC(C)C [TCMDC-132766]	31.53
CCCC(=O)Nc1ccc(OCCCN(Cc2cccc(C(F)(F)F)c2)c2ccc(C#N)c(C(F)(F)F)c2)cc1 [TCMDC-135666]	6.029
CC(C)N1CCC(NCc2ccc(-c3ccc(Cl)cc3)cc2)CC1 [TCMDC-141359]	35.52
CCOc1ccc(-c2nonc2NC(=O)CC(C)C)cc1OCC [TCMDC-125196]	42.86
COc1c(C2CCN(CCN3CCC(NC(=O)c4ccc(-c5ccc(C(F)(F)F)cc5)cc4)CC3)CC2)ccc2c1CCCC2 [TCMDC-138857]	16.95
CCOc1cc(C)ccc1N1CCN(CCCCNC(=O)c2ccc(NC(=O)c3ccc(Cl)cc3)cc2)CC1 [TCMDC-138523]	2.314
Cc1ccc(NC(=O)N2CCC(n3c(-c4ccccc4)nc4cccnc43)CC2)cc1F [TCMDC-124742]	24.56
CCOC(=O)c1ccc(CC(C)NCC(O)c2cccc(C(F)(F)F)c2)cc1 (centres unmarked) [TCMDC-131491]	8.983
Cn1cncc1C(=O)NC1CCN(c2ccnc(Nc3ccc(F)cc3)n2)C1 (centres unmarked) [TCMDC-133600]	-9.129
CN1CCN(c2ccnc3ccc(NC(=O)Nc4cccc5c(-c6ccncc6)cccc45)cc23)CC1 [TCMDC-139252]	-0.3523
O=C(Cc1ccsc1)NCC(c1ccccc1Cl)c1c[nH]c2ccccc12 (centres unmarked) [TCMDC-125251]	11.67
